Test results: PubChem BioAssay (NCATS)
Records with an inconclusive call do not appear. Activity calls are given as the source filed them. Unless noted, calls follow the shape of the dose curve; as a rule, active = well fitted curve in the direction sought with a large enough effect; inconclusive = small, poorly fitted or top-dose-only effect, or another doubt; inactive = no such curve, though single readings can be large; an effect the other way counts as inactive or inconclusive.

Columns and labels:
[1] = molecular target: Lysosomal acid glucosylceramidase (Homo sapiens) (UniProt P04062); assay: Glucocerebrosidase-p2 (AID 348; in the data active = potency below about 10 µM; also: potency is read from the fitted curve at half-maximal effect); conditions: purified GBA, blue fluorogenic substrate, 40 min
Summary of the method: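 Compounds titrated from 0.6 nM upwards against 0.2 nM enzyme in pH 5.9 citric acid/KH2PO4, taurocholate, tween-20; blue fluorogenic substrate 80 uM, 40 min room temperature, stopped and read Ex 365/Em 440 for AC50.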

[2] = AP1 Signaling Pathway (AID 357; active = well fitted curve in either direction with a large enough effect, not every such curve was filed as active;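 also: ME-180 reporter cells stimulated with EGF at its EC50 level; % is scaled to controls: 0 for no effect and ±100 for the full control effect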); conditions: ME-180 AP-1-bla reporter, EGF-induced, beta-lactamase ratio, 5 h; at 7.69 µM (top of the series) unless noted
Summary of the method: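 Titration-series screen for positive or negative modulators of EC50 EGF-induced signaling in ME-180 cells carrying an AP-1-driven beta-lactamase reporter. After 5 hours at 37 degrees Celsius, CCF4 460nm/530nm emission ratio gave %Activity; AC50 values derived.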

[3] = molecular target: Cytochrome P450 1A2 (Homo sapiens) (UniProt P05177); assay: p450-cyp1a2 (AID 410; calls by dose curve;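 also: -100% = full effect of reference inhibitor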); conditions: recombinant CYP1A2, luciferin-ME demethylation, luminescence; series mostly up to 11.4 µM
Summary of the method: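 Human CYP1A2 (20nM) demethylated Luciferin-ME at its Km (100uM) in 100mM KPO4. After 10 min compound preincubation, NADPH regeneration ran the reaction 60 min at room temperature. Luciferin was read by luminescence, normalized to 57 uM furafylline.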

[4] = NFAT Signaling Pathway (AID 444; active = well fitted curve in either direction with a large enough effect, not every such curve was filed as active;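 also: carbachol stimulus at about its EC50 of 1 µM final; % is scaled to controls: 0 for no effect and ±100 for the full control effect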); conditions: Jurkat NFAT-bla M1, carbachol, beta-lactamase ratio, 5 h; at 7.69 µM (top of the series) unless noted
Summary of the method: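 Jurkat cells carrying an NFAT-driven β-lactamase reporter and co-transfected muscarinic M1 receptor were treated with compound plus carbachol (1 uM final, an EC50 level) for 5 h at 37 °C. CCF4 loading followed for 1 h at RT; 460/530 nm ratio gave %activity.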

[5] = Stat Signaling Pathway (AID 446; active = well fitted curve in either direction with a large enough effect, not every such curve was filed as active;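 also: ME-180 cervical cancer cells given 40 pM IL-6 alongside compound; SIE-controlled beta-lactamase reporter measured as 460/530 nm FRET emission ratio; % is scaled to controls: 0 for no effect and ±100 for the full control effect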); conditions: ME-180 (cervical carcinoma) SIE beta-lactamase reporter, IL-6 stimulated, 5 h; at 7.69 µM (top of the series) unless noted
Summary of the method: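 IL-6/STAT signaling read in ME-180 cells via an SIE beta-lactamase reporter. Stimulus was 40 pM IL-6 (its AC50) for 5 hrs, so both activation and inhibition register.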

[6] = molecular target: Glucocorticoid receptor (Homo sapiens) (UniProt P04150); assay: GR-GFP Redistribution (AID 450;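 active = compounds whose dose series gives a full or clear partial fitted curve of increased nuclear translocation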; also: potency is read from the fitted curve at half-maximal effect); conditions: U2OS GR-GFP nuclear translocation, laser cytometry, 2 h
[7] = molecular target: Glucocorticoid receptor (Homo sapiens) (UniProt P04150); assay: GR-EFC Redistribution (AID 451; calls by dose curve; also: potency is read from the fitted curve at half-maximal effect); conditions: CHO-K1 GR-EFC translocation, beta-gal luminescence, 2 h
Summary of the method: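 CHO-K1 cells stably expressing nuclear-localized β-gal enzyme acceptor and GR fused C-terminally to the enzyme donor fragment; ligand-driven nuclear translocation restores β-gal by complementation. Compounds titrated up to 46 uM final, 2 h at 37 °C; luminescence read.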

[8] = molecular target: Mitogen-activated protein kinase 10 (Mus musculus) (UniProt Q61831); assay: JNK3 AlphaScreen Assay (AID 530; active = well fitted curve in either direction with a large enough effect, not every such curve was filed as active;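 also: kinase came from lysate of stimulated human HepG2 cells; signal reports phosphorylation of biotinylated GST-cJun 1-79 at Ser73 with 10 µM ATP; % is scaled to controls: 0 for no effect and ±100 for the full control effect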); conditions: JNK3 lysate, c-Jun phosphorylation; series mostly up to 57.1 µM
Summary of the method: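 JNK3 came from HepG2 lysates pre-activated with IL-1beta and TNF-alpha and phosphorylated biotinylated GST-cJun (1-79) at 10 uM ATP, pH 7.6, room temperature. Compounds were titrated. AlphaScreen signal used anti-phospho-cJun (Ser73) antibody.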

[9] = molecular target: 3',5'-cyclic-AMP phosphodiesterase 4B (Homo sapiens) (UniProt Q07343); assay: qHTS Assay for Inhibitors of PDE-IV (AID 607; active = well fitted activation curve with a large enough effect in the main read-out, with a control signal flat, not every such curve was filed as active; also: % of control where 0% means no effect); conditions: HEK293 ACTOne CNG channel cells, membrane potential fluorescence; series mostly up to 22.9 µM
Summary of the method: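 Live HEK293 cells with a modified cyclic nucleotide-gated (CNG) channel report intracellular cAMP via membrane-potential dye fluorescence (ex 535/em 590 nm). Endogenous PDE-IV was targeted. Compounds were tested at up to 22.9 uM final; RO 20-1724 100 uM served as control.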

[10] = molecular target: Cytochrome P450 2C19 (Homo sapiens) (UniProt P33261); assay: qHTS Assay for Inhibitors and Substrates of Cytochrome P450 2C19 (AID 899); conditions: recombinant CYP2C19, luciferin-H EGE luminescence; series mostly up to 11.4 µM; also: % is scaled to controls: 0 for no effect and ±100 for the full control effect; nearly all actives have a fitted effect of over 60% in size
Summary of the method: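 NADPH-dependent conversion of Luciferin-H EGE (10uM, at KM) by 5nM enzyme in 50mM KPO4, 60 min at 37C following 10 min compound preincubation. Stopped with luciferin detection buffer; luminescence read after 20 min.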

[11] = molecular target: ATP-dependent 6-phosphofructokinase (Trypanosoma brucei brucei) (UniProt O15648); assay: qHTS Assay to Find Inhibitors of T. brucei phosphofructokinase: hit validation (AID 492961); conditions: T. brucei PFK, ADP-Glo luminescence; series mostly up to 51.4 µM
Summary of the method: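 Percent activity derived from corrected luminescence, normalized between 0x and 1x enzyme controls, then fitted to concentration-response curves. Conditions: 1.25 nM PFK, 0.1 mM ATP, 0.5 mM F6P, 45 min RT.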

[12] = molecular target: Ubiquitin carboxyl-terminal hydrolase 1 (Homo sapiens) (UniProt O94782); assay: Inhibitors of USP1/UAF1: Pilot qHTS (AID 504865); conditions: purified USP1/UAF1, Ub-rhodamine cleavage fluorescence; series mostly up to 114 µM;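 also: rhodamine fluorescence freed from ubiquitin-rhodamine substrate followed over time; top concentration of the series differs between compounds; % is scaled to controls: 0 for no effect and ±100 for the full control effect; nearly all actives have a fitted effect of over 35% in size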
Summary of the method: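 In 50mM HEPES pH 7.8 containing 0.5mM EDTA, 1mM TCEP, 0.1 mg/ml BSA and 0.01% Tween-20, 1nM USP1/UAF1 is exposed to compound for 15 min, then Ub-Rho (150nM final) is added and fluorescence is read over time.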

[13] = molecular target: Luciferin 4-monooxygenase (Photinus pyralis) (UniProt P08659); assay: Biochemical firefly luciferase enzyme assay for NPC (AID 624030);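 also: purified P. pyralis luciferase at 10 nM with luciferin and ATP substrate; 0% = DMSO and -100% = full luciferase inhibition by PTC124 control; nearly all actives have a fitted effect of over 70% in size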; conditions: purified P. pyralis luciferase, luminescence, 5 min; series mostly up to 58.6 µM
Summary of the method: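 Counter-screen for direct inhibition of the luciferase enzyme by approved-drug library compounds, run at 10 nM enzyme in 50 mM Tris acetate (final). Luminescence was read within 5 min of enzyme-buffer addition and normalized to PTC124 versus DMSO (0%).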

[14] = S16 Schwann cell viability assay (CellTiter-Glo assay) (AID 624031); conditions: S16 rat Schwann cells viability, 24 h; series mostly up to 57.5 µM;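 also: cellular ATP luminescence as a viability measure; plate controls were DMSO-treated cells for no effect and cell-free wells for full effect; nearly all actives have a fitted effect of over 70% in size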
Summary of the method: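 Untransfected S16 rat Schwann cells; compound 24 h, 37 °C/5% CO2; CellTiter-Glo ATP luminescence. % activity vs no-cell wells and DMSO controls (0%); concentration-effect curves classed by r2, response magnitude, activity.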

[15] = S16 Schwann cell PMP22 intronic element firefly luciferase assay (AID 624032); conditions: S16 rat Schwann cells, PMP22 element FLuc, 24 h; series mostly up to 57.5 µM;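 also: plate controls were DMSO for no effect and PTC124 positive control mean for full effect; nearly all actives have a fitted effect of over 30% in size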
Summary of the method: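 Rat S16 Schwann cells stably carrying a PMP22 intronic element-driven Fluc reporter were seeded overnight, then exposed to compounds for 24 h at 37 °C. Luminescence was normalized to PTC124 (positive control) and DMSO (0% activity).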

[16] = S16 Schwann cell PMP22 intronic element beta-lactamase assay (AID 624044; calls by dose curve;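 also: 0% = DMSO and -100% = potassium clavulanate positive control; nearly all actives have a fitted effect of over 15% in size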); conditions: S16 rat Schwann cells, PMP22 element beta-lactamase FRET, 24 h; series mostly up to 38.3 µM
Summary of the method: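 Rat S16 Schwann cells with beta-Lac driven by a PMP22 intronic element, compound-treated 24 h at 37 °C. LiveBLAzer FRET B/G read: 460 nm normalized to potassium clavulanate vs DMSO; 535 nm FRET as viability; concentration-effect curves classified.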

[17] = qHTS profiling for inhibitors of Plasmodium falciparum proliferation (AID 504749);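 also: 0% = DMSO vehicle and full inhibition = artemisinin control; nearly all actives have a fitted effect of over 60% in size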; conditions: P. falciparum in erythrocytes, SYBR Green DNA, 72 h, at 28.7 µM (top of the series)
Summary of the method: (§1)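 P. falciparum-infected erythrocytes (0.3% parasitemia, 2.5% hematocrit final) were exposed to compounds for 72 h at 37 C in 5% CO2, then lysed with SYBR Green buffer overnight at room temperature; parasite DNA fluorescence was normalized to artemisinin and DMSO controls.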

3D7 = assay: as above; conditions: P. falciparum in erythrocytes, SYBR Green DNA, 72 h; series mostly up to 28.7 µM
Summary of the method: as §1

7G8 = assay: as above; conditions: P. falciparum in erythrocytes, SYBR Green DNA, 72 h; series mostly up to 28.7 µM
Summary of the method: as §1

AA1029 = assay: as above; conditions: P. falciparum in erythrocytes, SYBR Green DNA, 72 h; series mostly up to 28.7 µM
Summary of the method: as §1

AS120 = assay: as above; conditions: P. falciparum in erythrocytes, SYBR Green DNA, 72 h; series mostly up to 28.7 µM
Summary of the method: as §1

ATS189 = assay: as above; conditions: P. falciparum in erythrocytes, SYBR Green DNA, 72 h; series mostly up to 28.7 µM
Summary of the method: as §1

ATS95 = assay: as above; conditions: P. falciparum in erythrocytes, SYBR Green DNA, 72 h; series mostly up to 28.7 µM
Summary of the method: as §1

C2A = assay: as above; conditions: P. falciparum in erythrocytes, SYBR Green DNA, 72 h; series mostly up to 28.7 µM
Summary of the method: as §1

CP185 = assay: as above; conditions: P. falciparum in erythrocytes, SYBR Green DNA, 72 h; series mostly up to 28.7 µM
Summary of the method: as §1

CP191 = assay: as above; conditions: P. falciparum in erythrocytes, SYBR Green DNA, 72 h; series mostly up to 28.7 µM
Summary of the method: as §1

CP192 = assay: as above; conditions: P. falciparum in erythrocytes, SYBR Green DNA, 72 h; series mostly up to 28.7 µM
Summary of the method: as §1

CP194 = assay: as above; conditions: P. falciparum in erythrocytes, SYBR Green DNA, 72 h; series mostly up to 28.7 µM
Summary of the method: as §1

CP201 = assay: as above; conditions: P. falciparum in erythrocytes, SYBR Green DNA, 72 h; series mostly up to 28.7 µM
Summary of the method: as §1

CP203 = assay: as above; conditions: P. falciparum in erythrocytes, SYBR Green DNA, 72 h; series mostly up to 28.7 µM
Summary of the method: as §1

CP211 = assay: as above; conditions: P. falciparum in erythrocytes, SYBR Green DNA, 72 h; series mostly up to 28.7 µM
Summary of the method: as §1

CP215 = assay: as above; conditions: P. falciparum in erythrocytes, SYBR Green DNA, 72 h; series mostly up to 28.7 µM
Summary of the method: as §1

CP217 = assay: as above; conditions: P. falciparum in erythrocytes, SYBR Green DNA, 72 h; series mostly up to 28.7 µM
Summary of the method: as §1

CP237 = assay: as above; conditions: P. falciparum in erythrocytes, SYBR Green DNA, 72 h; series mostly up to 28.7 µM
Summary of the method: as §1

CP238 = assay: as above; conditions: P. falciparum in erythrocytes, SYBR Green DNA, 72 h; series mostly up to 28.7 µM
Summary of the method: as §1

CP247 = assay: as above; conditions: P. falciparum in erythrocytes, SYBR Green DNA, 72 h; series mostly up to 28.7 µM
Summary of the method: as §1

CP250 = assay: as above; conditions: P. falciparum in erythrocytes, SYBR Green DNA, 72 h; series mostly up to 28.7 µM
Summary of the method: as §1

Chain of Glucocorticoid receptor (Homo sapiens) (P04150 whole entry, looked up, the tested form may be a part): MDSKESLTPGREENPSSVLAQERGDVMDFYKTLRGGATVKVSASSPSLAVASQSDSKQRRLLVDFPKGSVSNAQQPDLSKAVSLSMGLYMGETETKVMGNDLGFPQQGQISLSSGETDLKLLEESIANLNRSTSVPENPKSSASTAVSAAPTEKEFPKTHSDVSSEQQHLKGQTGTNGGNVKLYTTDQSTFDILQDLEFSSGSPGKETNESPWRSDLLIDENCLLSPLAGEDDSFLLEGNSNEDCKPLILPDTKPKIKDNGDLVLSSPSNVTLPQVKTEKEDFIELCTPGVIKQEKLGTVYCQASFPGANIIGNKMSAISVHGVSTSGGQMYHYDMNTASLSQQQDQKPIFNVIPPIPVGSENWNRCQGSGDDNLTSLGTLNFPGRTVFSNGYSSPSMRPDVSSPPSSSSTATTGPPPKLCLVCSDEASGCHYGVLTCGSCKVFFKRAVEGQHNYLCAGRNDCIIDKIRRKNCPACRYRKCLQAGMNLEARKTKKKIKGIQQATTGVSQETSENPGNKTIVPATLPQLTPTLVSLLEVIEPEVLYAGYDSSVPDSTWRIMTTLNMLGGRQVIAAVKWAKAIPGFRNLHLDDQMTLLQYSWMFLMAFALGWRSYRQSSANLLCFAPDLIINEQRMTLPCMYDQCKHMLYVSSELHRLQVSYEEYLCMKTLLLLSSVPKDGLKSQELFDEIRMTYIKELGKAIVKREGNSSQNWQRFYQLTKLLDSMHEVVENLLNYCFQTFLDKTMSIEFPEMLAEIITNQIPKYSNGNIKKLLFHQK
Chain of Cytochrome P450 1A2 (Homo sapiens) (P05177 whole entry, looked up): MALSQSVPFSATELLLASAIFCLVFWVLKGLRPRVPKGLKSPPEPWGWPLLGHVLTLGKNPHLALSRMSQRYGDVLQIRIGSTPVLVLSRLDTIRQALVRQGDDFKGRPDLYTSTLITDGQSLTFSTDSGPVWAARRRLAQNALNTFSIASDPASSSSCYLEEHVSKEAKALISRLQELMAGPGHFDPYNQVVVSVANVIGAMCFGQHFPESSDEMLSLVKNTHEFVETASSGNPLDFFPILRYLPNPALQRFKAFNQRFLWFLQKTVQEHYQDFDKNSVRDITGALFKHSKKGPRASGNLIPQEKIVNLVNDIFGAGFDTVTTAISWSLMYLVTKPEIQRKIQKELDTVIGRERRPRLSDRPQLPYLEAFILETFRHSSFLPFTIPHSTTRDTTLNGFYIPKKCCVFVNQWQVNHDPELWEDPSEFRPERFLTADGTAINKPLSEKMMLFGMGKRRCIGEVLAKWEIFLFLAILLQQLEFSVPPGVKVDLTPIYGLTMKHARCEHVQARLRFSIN
Chain of Ubiquitin carboxyl-terminal hydrolase 1 (Homo sapiens) (O94782 whole entry, looked up): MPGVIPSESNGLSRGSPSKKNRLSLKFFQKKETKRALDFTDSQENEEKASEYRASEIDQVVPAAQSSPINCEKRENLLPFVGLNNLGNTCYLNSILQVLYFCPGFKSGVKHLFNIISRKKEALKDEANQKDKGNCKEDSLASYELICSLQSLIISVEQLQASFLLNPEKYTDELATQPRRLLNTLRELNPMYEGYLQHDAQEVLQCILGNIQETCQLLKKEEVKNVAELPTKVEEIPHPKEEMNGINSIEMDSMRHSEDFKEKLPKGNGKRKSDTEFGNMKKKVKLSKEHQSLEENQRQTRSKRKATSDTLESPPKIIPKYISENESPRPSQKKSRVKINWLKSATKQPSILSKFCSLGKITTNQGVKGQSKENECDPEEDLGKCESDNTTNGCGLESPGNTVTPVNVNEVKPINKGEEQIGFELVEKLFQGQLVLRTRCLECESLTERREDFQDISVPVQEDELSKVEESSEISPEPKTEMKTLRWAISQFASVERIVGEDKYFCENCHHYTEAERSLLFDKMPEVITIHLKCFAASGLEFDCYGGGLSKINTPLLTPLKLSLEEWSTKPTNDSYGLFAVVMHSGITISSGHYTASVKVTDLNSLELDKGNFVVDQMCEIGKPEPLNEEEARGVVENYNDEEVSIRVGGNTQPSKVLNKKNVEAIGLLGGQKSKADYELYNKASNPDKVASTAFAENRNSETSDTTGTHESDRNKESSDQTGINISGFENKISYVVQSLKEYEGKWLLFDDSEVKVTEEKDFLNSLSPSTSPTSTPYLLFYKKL
Chain of Lysosomal acid glucosylceramidase (Homo sapiens) (P04062 whole entry, looked up): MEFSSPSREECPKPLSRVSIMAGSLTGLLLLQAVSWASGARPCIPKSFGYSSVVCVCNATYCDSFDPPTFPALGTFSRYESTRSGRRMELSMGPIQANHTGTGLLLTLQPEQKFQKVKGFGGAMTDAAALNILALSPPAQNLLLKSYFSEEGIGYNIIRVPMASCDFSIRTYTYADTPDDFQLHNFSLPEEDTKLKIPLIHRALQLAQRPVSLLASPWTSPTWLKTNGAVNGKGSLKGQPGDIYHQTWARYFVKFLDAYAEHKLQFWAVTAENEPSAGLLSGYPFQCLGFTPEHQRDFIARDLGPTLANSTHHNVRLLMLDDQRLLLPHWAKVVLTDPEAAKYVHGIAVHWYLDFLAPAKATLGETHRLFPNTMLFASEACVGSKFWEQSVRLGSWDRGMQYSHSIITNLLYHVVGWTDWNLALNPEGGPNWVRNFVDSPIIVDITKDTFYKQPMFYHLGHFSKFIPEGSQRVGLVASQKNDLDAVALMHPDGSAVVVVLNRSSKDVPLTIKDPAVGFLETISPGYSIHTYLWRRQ
Chain of Luciferin 4-monooxygenase (Photinus pyralis) (P08659 whole entry, looked up): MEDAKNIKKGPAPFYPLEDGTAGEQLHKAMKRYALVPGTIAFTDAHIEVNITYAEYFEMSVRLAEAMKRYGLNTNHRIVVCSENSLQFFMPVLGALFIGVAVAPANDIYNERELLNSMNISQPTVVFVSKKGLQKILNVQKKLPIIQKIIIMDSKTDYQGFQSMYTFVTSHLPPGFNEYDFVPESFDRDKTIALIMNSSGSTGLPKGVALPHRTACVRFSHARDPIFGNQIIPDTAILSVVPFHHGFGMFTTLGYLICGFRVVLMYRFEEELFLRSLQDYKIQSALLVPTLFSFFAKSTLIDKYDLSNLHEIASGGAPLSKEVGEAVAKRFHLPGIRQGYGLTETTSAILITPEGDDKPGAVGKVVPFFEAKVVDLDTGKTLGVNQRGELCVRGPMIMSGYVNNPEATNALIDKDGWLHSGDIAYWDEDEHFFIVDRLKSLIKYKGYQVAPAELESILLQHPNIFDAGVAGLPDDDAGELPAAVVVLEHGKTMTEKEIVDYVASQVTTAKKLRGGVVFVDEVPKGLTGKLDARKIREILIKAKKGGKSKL
Chain of Cytochrome P450 2C19 (Homo sapiens) (P33261 whole entry, looked up): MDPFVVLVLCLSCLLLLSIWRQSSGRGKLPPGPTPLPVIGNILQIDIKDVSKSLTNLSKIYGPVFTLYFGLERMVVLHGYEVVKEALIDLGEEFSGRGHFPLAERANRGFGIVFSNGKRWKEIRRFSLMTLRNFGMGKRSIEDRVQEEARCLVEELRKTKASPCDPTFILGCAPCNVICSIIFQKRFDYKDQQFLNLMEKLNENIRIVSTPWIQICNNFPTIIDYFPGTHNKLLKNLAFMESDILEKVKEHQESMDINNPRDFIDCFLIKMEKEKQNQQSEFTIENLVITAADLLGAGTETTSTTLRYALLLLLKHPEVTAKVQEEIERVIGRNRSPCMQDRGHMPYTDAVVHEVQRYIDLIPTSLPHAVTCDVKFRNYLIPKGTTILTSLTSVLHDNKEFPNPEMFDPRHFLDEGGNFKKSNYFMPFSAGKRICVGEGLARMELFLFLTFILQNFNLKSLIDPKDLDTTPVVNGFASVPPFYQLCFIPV
Chain of 3',5'-cyclic-AMP phosphodiesterase 4B (Homo sapiens) (Q07343 whole entry, looked up): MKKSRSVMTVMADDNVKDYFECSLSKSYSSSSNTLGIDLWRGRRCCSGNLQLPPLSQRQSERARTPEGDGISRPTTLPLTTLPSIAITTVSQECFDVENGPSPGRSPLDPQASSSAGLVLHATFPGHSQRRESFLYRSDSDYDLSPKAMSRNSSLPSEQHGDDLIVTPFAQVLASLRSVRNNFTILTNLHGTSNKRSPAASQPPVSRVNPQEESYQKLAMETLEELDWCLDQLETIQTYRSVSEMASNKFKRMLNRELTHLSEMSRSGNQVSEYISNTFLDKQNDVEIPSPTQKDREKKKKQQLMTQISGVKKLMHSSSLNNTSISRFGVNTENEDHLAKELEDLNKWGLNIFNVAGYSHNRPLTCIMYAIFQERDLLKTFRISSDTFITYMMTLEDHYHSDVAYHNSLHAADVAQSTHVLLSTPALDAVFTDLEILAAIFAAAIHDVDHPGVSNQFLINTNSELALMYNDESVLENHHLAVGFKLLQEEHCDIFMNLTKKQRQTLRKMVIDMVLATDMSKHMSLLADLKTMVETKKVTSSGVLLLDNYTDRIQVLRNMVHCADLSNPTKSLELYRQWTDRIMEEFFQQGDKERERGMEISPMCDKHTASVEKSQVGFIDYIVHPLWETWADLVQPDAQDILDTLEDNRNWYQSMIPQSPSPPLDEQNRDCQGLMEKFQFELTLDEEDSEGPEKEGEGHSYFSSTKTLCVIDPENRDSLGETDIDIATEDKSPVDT
Chain of ATP-dependent 6-phosphofructokinase (Trypanosoma brucei brucei) (O15648 whole entry, looked up): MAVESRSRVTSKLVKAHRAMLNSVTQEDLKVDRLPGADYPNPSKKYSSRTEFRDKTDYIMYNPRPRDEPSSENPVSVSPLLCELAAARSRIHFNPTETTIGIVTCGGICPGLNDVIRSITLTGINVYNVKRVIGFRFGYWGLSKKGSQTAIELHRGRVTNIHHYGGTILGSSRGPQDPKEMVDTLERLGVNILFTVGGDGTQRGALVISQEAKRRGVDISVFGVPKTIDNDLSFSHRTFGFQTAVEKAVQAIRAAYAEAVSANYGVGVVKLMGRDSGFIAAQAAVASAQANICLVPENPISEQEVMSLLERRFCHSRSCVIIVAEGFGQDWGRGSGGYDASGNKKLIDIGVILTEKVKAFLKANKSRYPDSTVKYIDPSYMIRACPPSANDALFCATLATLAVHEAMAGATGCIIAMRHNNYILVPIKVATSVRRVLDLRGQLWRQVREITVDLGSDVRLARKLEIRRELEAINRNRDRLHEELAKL

C[N+]1([O-])[C@H]2CC[C@H]1CC(OC(=O)[C@@H](CO)c1ccccc1)C2 (stereo partly drawn)
inactive: Potency [1] > 11.4 µM | activity change, negative = inhibition [2] -0.292% | activity change, negative = inhibition [3] 0.8% [at 2.29 µM] | activity, negative = inhibition [5] -0.881% | Potency [6] > 46 µM | Potency [7] > 9.22 µM | activity change, negative = inhibition [8] 1.19% [at 11.4 µM] | outcome [9] | Potency [10] | outcome [11] | Potency [12] | outcome [13] | outcome [14] | outcome [15] | outcome [16] | activity, negative = inhibition ([17]; parasite line A) 6.57% | activity, negative = inhibition ([17]; parasite line B) -2.12% | Potency (3D7) | Potency (7G8) | Potency (AA1029) | Potency (AS120) | Potency (ATS189) | Potency (ATS95) | Potency (C2A) | Potency (CP185) | Potency (CP191) | Potency (CP192) | Potency (CP194) | Potency (CP201) | Potency (CP203) | Potency (CP211) | Potency (CP215) | Potency (CP217) | Potency (CP237) | Potency (CP238) | Potency (CP247) | Potency (CP250)
active: activity change, negative = inhibition [4] -79.7%
